From PubChem BioAssay
Calls of active or inactive are those of the source.

System: Wnt5a (protein binding on small-molecule microarray)
Test: Wnt5a binders on small-molecule microarray, primary screen, biophysical, 635/667 nm fluorescence (AID 1142);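 note: fluorescence read at 667 nm with signal to noise per printed feature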
Conditions: 635 nm fluorescence, higher = more signal

Question: For `C[N+](C)(C)CCCCNC(=O)[C@H]1C[C@H]2C(=O)N[C@@H](Cc3ccccc3)C(=O)N2[C@H]1c1cccc(OCCO)c1`, which composite z-score is on record?
Answer: 0.278

Question: With `CC(C)[Si](C#CCCc1ccccc1)(O[C@H](c1ccccc1)c1cn(Cc2ccccc2)nn1)C(C)C` as the compound, how does the composite z-score read?
Answer: 0.21

Question: Which composite z-score does the source give for `COc1ccc([Si](C)(C)[C@@H]2[C@@H](CC(=O)N3Cc4ccccc4C[C@H]3CO)O[C@]3(C(=O)N(Cc4cccc(N5CCOC5=O)c4)c4ccccc43)[C@H]2C)cc1` here?
Answer: 0.244

Question: For `CN1C(=O)[C@@H]2[C@@H](CC(COc3ccccc3)=C3[C@@H](CCc4ccccc4)OB(O)C[C@@H]32)C1=O`, which composite z-score is on record?
Answer: 0.0305

Question: With `COc1cc(C(O)C2C=CC3C(=O)N(c4ccccc4)C(=O)C3N2Nc2ccccc2F)cc(OC)c1OC` (configuration not stated) as the compound, how does the composite z-score read?
Answer: 0.36

Question: With `CCCCN1CC=CC23O[C@@H]4/C=C\CCCOC(=O)C4[C@H]2C(=O)N(C(CO)C(C)C)[C@@H]3C1=O` (some centres not stated) as the compound, how does the composite z-score read?
Answer: -0.256

Question: For `O=C1N(CCS(=O)(=O)c2ccccc2)c2ccccc2C[C@]12N=C(c1ccc(OCCCO)cc1)O[C@@H]2c1ccccc1`, which composite z-score is on record?
Answer: 0.553

Question: For `O=C1NC(=O)C2C1C=CC(C(O)c1ccc([N+](=O)[O-])cc1)N2Nc1ccccn1` (configuration not stated), which composite z-score is on record?
Answer: -0.0851

Question: For `O=C1[C@H]2C=C(I)[C@H](C[C@@H]2OCCCCCCO)[C@@]12CO2`, which composite z-score is on record?
Answer: -0.302

Question: Which composite z-score does the source give for `CN(C)C(=O)[C@]1(Cc2ccccc2)N=C(c2ccc(OCCCO)cc2)O[C@@H]1c1ccccc1CN=[N+]=[N-]` here?
Answer: 0.552

Question: With `Cc1ccc(C(C)CC(O)C2C=CC3C(=O)N(C)C(=O)C3N2Nc2ccccc2)o1` (configuration not stated) as the compound, how does the composite z-score read?
Answer: 0.342

Question: For `CCCCCCc1nc(-c2ccc(-c3ccc(Cl)c(Cl)c3)o2)cc2c1[Si](C(C)C)(C(C)C)OC2`, which composite z-score is on record?
Answer: -0.905

Question: Which composite z-score does the source give for `CC1CC/C=C\[C@H]2OC34C=CCN(c5ccc(Cl)cc5)C(=O)[C@H]3N(CCCCCCO)C(=O)[C@]4(C)C2C(=O)O1` (some centres not stated) here?
Answer: -0.765

Question: With `C=C(CCCC)/C(=C/C[C@H](OC(=O)c1ccncc1)c1cccc(OCCO)c1)c1cnc2ccccc2c1` as the compound, how does the composite z-score read?
Answer: 0.24

Question: For `C[C@@H]1ON(c2ccccc2)[C@H](c2ccccc2)[C@H]1C(=O)O`, which composite z-score is on record?
Answer: -0.0071

Question: For `CCOC(=O)C1=CC[C@@H](c2ccc(OC)cc2)N(S(=O)(=O)c2ccc(C)cc2)[C@H]1CC`, which composite z-score is on record?
Answer: 0.174

Question: With `COC(=O)[C@@]1(Cc2ccc(OC)cc2)[C@H]2c3cc(C(=O)N(C)C)[nH]c3C[C@H]2CN1C(=O)c1ccccc1` as the compound, how does the composite z-score read?
Answer: 0.117

Question: For `CCCCC(O)C1C=CC2C(=O)N(c3ccccc3)C(=O)C2N1Nc1ccccc1` (configuration not stated), which composite z-score is on record?
Answer: -0.152

Question: Which composite z-score does the source give for `CC(C)OC(=O)CC(=O)CC(O)c1cccc([N+](=O)[O-])c1` (configuration not stated) here?
Answer: 0.457

Question: With `O=C1NC(=O)C2C1C=CC(C(O)c1ccc(B(O)O)cc1)N2Nc1ccc(Cl)cc1Cl` (configuration not stated) as the compound, how does the composite z-score read?
Answer: -0.0744

Question: Which composite z-score does the source give for `O=C1c2ccccc2[C@@]2(Cc3ccccc3N(Cc3ccccc3)C2=O)[C@H](c2ccc(CO)cc2)N1Cc1ccccc1Cl` here?
Answer: -0.131

Question: For `CO[C@H]1O[C@H](CO)[C@@H](OC(=O)Nc2ccccc2)[C@H](OC(=O)Nc2ccccc2)[C@H]1OC(=O)Nc1ccccc1`, which composite z-score is on record?
Answer: 0.664

Question: Which composite z-score does the source give for `COCCCNC(=O)[C@@]1(CCS(=O)(=O)c2ccccc2)COC(c2ccc(OCCCO)cc2)=N1` here?
Answer: 0.612

Question: Which composite z-score does the source give for `COc1ccc(C(O)C2C=CC3C(=O)NC(=O)C3N2Nc2ccc(Cl)cc2Cl)c2ccccc12` (configuration not stated) here?
Answer: -0.181

Question: With `O=C1C[C@@](C(=O)O)(c2ccc([N+](=O)[O-])cc2)[C@@H](c2ccc(CO)cc2)N1C1CCCCC1` as the compound, how does the composite z-score read?
Answer: 0.239

Question: For `CC(C)(C)N1CC=CC23O[C@@H]4/C=C\CCCOC(=O)C4[C@H]2C(=O)N(CCCCCO)[C@@H]3C1=O` (some centres not stated), which composite z-score is on record?
Answer: -0.552

System: not listed separately
Test: cell viability in Huh7 cells, primary screen, cytotoxicity control for HCV replication inhibitor project, CellTiter-Glo luminescence, basal, 48 h (AID 1143);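 note: Huh7 hepatoma cells carrying a hepatitis C replication reporter with no stimulus; test concentration not given here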
Conditions: Huh7 HCV replicon, higher = more signal, called active from +8 up or from −8 down

Question: With `COCCOC(=O)N1C(=O)[C@@]2(c3cc(C#CCC(C(=O)OC)C(=O)OC)ccc31)[C@H](C(N)=O)[C@H]1C(=O)O[C@H](c3ccccc3)[C@H](c3ccccc3)N1[C@@H]2c1ccc(O)cc1` as the compound, how does the z-score read?
Answer: -5.41 (inactive)

Question: For `COc1cc(OC)c(C(O)C2C=CC3C(=O)N(c4ccccc4)C(=O)C3N2Nc2ccc(C(C)C)cc2)cc1Br` (configuration not stated), which z-score is on record?
Answer: -0.942 (inactive)

Question: Which z-score does the source give for `C#CCN1[C@@H](Cc2ccccc2)C(=O)O[C@H](Cc2ccccc2)[C@@H]1/C=C/C1CC1` here?
Answer: -3.05 (inactive)

Question: Which z-score does the source give for `CN(C)CCCNC(=O)[C@@H]1c2ccccc2C(=O)N(Cc2ccccc2C(F)(F)F)[C@H]1c1ccc(CO)cc1` here?
Answer: -0.574 (inactive)

Question: Which z-score does the source give for `COc1ccc([Si](C)(C)[C@H]2[C@H](CCO)O[C@@]3(C(=O)N(Cc4ccc(NC(=O)[C@H](C)O)cc4)c4ccccc43)[C@@H]2C)cc1` here?
Answer: -8.05 (active)

Question: For `CCOC(=O)C[C@H]1[C@H](OC(=O)c2ccccc2-c2ccccc2)[C@@H](NC(=O)c2ccc3ccccc3c2)c2cc(OCCCO)ccc2N1C(=O)Cc1ccc(OC)cc1`, which z-score is on record?
Answer: 0.0138 (inactive)

Question: For `COCCCN1C(=O)[C@@]2(c3ccc([N+](=O)[O-])cc3)CC(=O)N(CC34CC5CC(CC(C5)C3)C4)[C@@H]2c2ccc(CO)cc21`, which z-score is on record?
Answer: -0.636 (inactive)

Question: With `C=C1C(=O)C=C2CN(C(=O)c3ccccc3)[C@@](Cc3ccc(OC)cc3)(C(=O)OC)[C@@H]12` as the compound, how does the z-score read?
Answer: -3.68 (inactive)

Question: Which z-score does the source give for `C=CCNC(=O)[C@H]1[C@@H]2C(=O)O[C@@H](c3ccccc3)[C@@H](c3ccccc3)N2[C@@H](c2ccc(OCCO)cc2)[C@]12C(=O)Nc1ccccc12` here?
Answer: -1.62 (inactive)

Question: Which z-score does the source give for `COCCOC(=O)N1C(=O)[C@@]2(c3ccccc31)[C@H](c1ccc(O)cc1)N1[C@H](c3ccccc3)[C@H](c3ccccc3)OC(=O)[C@H]1[C@@H]2C(=O)N1CCCCCCC1` here?
Answer: -2.61 (inactive)

Question: For `C[N+](C)(C)CCCCNC(=O)[C@H]1C[C@H]2C(=O)N[C@@H](Cc3ccccc3)C(=O)N2[C@H]1c1cccc(OCCO)c1`, which z-score is on record?
Answer: -0.15 (inactive)

Question: With `CC(C)[Si](C#CCCc1ccccc1)(O[C@H](c1ccccc1)c1cn(Cc2ccccc2)nn1)C(C)C` as the compound, how does the z-score read?
Answer: -1.12 (inactive)

Question: With `COc1ccc([Si](C)(C)[C@@H]2[C@@H](CC(=O)N3Cc4ccccc4C[C@H]3CO)O[C@]3(C(=O)N(Cc4cccc(N5CCOC5=O)c4)c4ccccc43)[C@H]2C)cc1` as the compound, how does the z-score read?
Answer: -4.12 (inactive)

Question: With `CN1C(=O)[C@@H]2[C@@H](CC(COc3ccccc3)=C3[C@@H](CCc4ccccc4)OB(O)C[C@@H]32)C1=O` as the compound, how does the z-score read?
Answer: -0.706 (inactive)

Question: For `COc1cc(C(O)C2C=CC3C(=O)N(c4ccccc4)C(=O)C3N2Nc2ccccc2F)cc(OC)c1OC` (configuration not stated), which z-score is on record?
Answer: -1.73 (inactive)

Question: For `CCCCN1CC=CC23O[C@@H]4/C=C\CCCOC(=O)C4[C@H]2C(=O)N(C(CO)C(C)C)[C@@H]3C1=O` (some centres not stated), which z-score is on record?
Answer: -0.352 (inactive)

Question: Which z-score does the source give for `O=C1N(CCS(=O)(=O)c2ccccc2)c2ccccc2C[C@]12N=C(c1ccc(OCCCO)cc1)O[C@@H]2c1ccccc1` here?
Answer: -1.62 (inactive)

Question: With `O=C1NC(=O)C2C1C=CC(C(O)c1ccc([N+](=O)[O-])cc1)N2Nc1ccccn1` (configuration not stated) as the compound, how does the z-score read?
Answer: 1.06 (inactive)

Question: For `O=C1[C@H]2C=C(I)[C@H](C[C@@H]2OCCCCCCO)[C@@]12CO2`, which z-score is on record?
Answer: 0.567 (inactive)

Question: With `CN(C)C(=O)[C@]1(Cc2ccccc2)N=C(c2ccc(OCCCO)cc2)O[C@@H]1c1ccccc1CN=[N+]=[N-]` as the compound, how does the z-score read?
Answer: -3.95 (inactive)

Question: For `Cc1ccc(C(C)CC(O)C2C=CC3C(=O)N(C)C(=O)C3N2Nc2ccccc2)o1` (configuration not stated), which z-score is on record?
Answer: -0.206 (inactive)

Question: Which z-score does the source give for `CCCCCCc1nc(-c2ccc(-c3ccc(Cl)c(Cl)c3)o2)cc2c1[Si](C(C)C)(C(C)C)OC2` here?
Answer: -5.45 (inactive)

Question: Which z-score does the source give for `CC1CC/C=C\[C@H]2OC34C=CCN(c5ccc(Cl)cc5)C(=O)[C@H]3N(CCCCCCO)C(=O)[C@]4(C)C2C(=O)O1` (some centres not stated) here?
Answer: 0.641 (inactive)

Question: For `C=C(CCCC)/C(=C/C[C@H](OC(=O)c1ccncc1)c1cccc(OCCO)c1)c1cnc2ccccc2c1`, which z-score is on record?
Answer: -1.58 (inactive)

Question: Which z-score does the source give for `C[C@@H]1ON(c2ccccc2)[C@H](c2ccccc2)[C@H]1C(=O)O` here?
Answer: 0.343 (inactive)

Question: With `CCOC(=O)C1=CC[C@@H](c2ccc(OC)cc2)N(S(=O)(=O)c2ccc(C)cc2)[C@H]1CC` as the compound, how does the z-score read?
Answer: -5.57 (inactive)

Question: With `COC(=O)[C@@]1(Cc2ccc(OC)cc2)[C@H]2c3cc(C(=O)N(C)C)[nH]c3C[C@H]2CN1C(=O)c1ccccc1` as the compound, how does the z-score read?
Answer: 0.244 (inactive)

Question: For `CCCCC(O)C1C=CC2C(=O)N(c3ccccc3)C(=O)C2N1Nc1ccccc1` (configuration not stated), which z-score is on record?
Answer: 0.564 (inactive)

Question: With `CC(C)OC(=O)CC(=O)CC(O)c1cccc([N+](=O)[O-])c1` (configuration not stated) as the compound, how does the z-score read?
Answer: -3.92 (inactive)

Question: For `O=C1NC(=O)C2C1C=CC(C(O)c1ccc(B(O)O)cc1)N2Nc1ccc(Cl)cc1Cl` (configuration not stated), which z-score is on record?
Answer: -0.245 (inactive)

Question: For `O=C1c2ccccc2[C@@]2(Cc3ccccc3N(Cc3ccccc3)C2=O)[C@H](c2ccc(CO)cc2)N1Cc1ccccc1Cl`, which z-score is on record?
Answer: -1.35 (inactive)

Question: For `CO[C@H]1O[C@H](CO)[C@@H](OC(=O)Nc2ccccc2)[C@H](OC(=O)Nc2ccccc2)[C@H]1OC(=O)Nc1ccccc1`, which z-score is on record?
Answer: -4.39 (inactive)

Question: For `COCCCNC(=O)[C@@]1(CCS(=O)(=O)c2ccccc2)COC(c2ccc(OCCCO)cc2)=N1`, which z-score is on record?
Answer: -0.0036 (inactive)

Question: Which z-score does the source give for `COc1ccc(C(O)C2C=CC3C(=O)NC(=O)C3N2Nc2ccc(Cl)cc2Cl)c2ccccc12` (configuration not stated) here?
Answer: -1.74 (inactive)

Question: With `O=C1C[C@@](C(=O)O)(c2ccc([N+](=O)[O-])cc2)[C@@H](c2ccc(CO)cc2)N1C1CCCCC1` as the compound, how does the z-score read?
Answer: -3.27 (inactive)

Question: Which z-score does the source give for `CC(C)(C)N1CC=CC23O[C@@H]4/C=C\CCCOC(=O)C4[C@H]2C(=O)N(CCCCCO)[C@@H]3C1=O` (some centres not stated) here?
Answer: -0.0495 (inactive)
